Compound activity deposited in PubChem by National Center for Advancing Translational Sciences (NCATS).
POLK inh = blocks human DNA polymerase kappa activity; purified Pol kappa, fluorescent DNA synthesis assay, 10 min; Q9UBT6; 400,000 compounds, 0.53% hits; AID 588579; Potency, µM (series often up to 107 µM), inactives show top-dose activity, negative = inhibition, most hits filed as inhibitors; note: potency is the fitted concentration of half-maximal effect; % is set by controls: 0 for no effect and ±100 for the full control effect
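50 nM final substrate added after 15 min RT preincubation of 10 nM Pol kappa with compound; fluorescence read at 0 and 10 min.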
POLI inh = DNA polymerase iota (human) inhibition | Q9UNA4 | Pol iota fluorescent replication assay, 10 min | Potency, µM (titrated, usually from 115 µM), without a hit: at the top dose activity, negative = inhibition, hits mostly inhibitors | 390,000 compounds, 1% hits | AID 588590; note: potency is the fitted concentration of half-maximal effect
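Fluorescent replication assay read twice, at 0 min and 10 min after adding 50 nM (final) substrate. Enzyme (10 nM) and compounds were first incubated 15 min at room temperature; enzyme-free buffer wells were negative controls.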
Pol beta inh = DNA polymerase beta (human) inhibition. 340,000 compounds, 1.3% hits. Pol beta primer extension/strand displacement, fluorescence kinetic. Potency, µM (highest dose often 114 µM), for the others: top-dose activity change, negative = inhibition, usual class: inhibitors; note: potency is the fitted concentration of half-maximal effect; % is set by controls: 0 for no effect and ±100 for the full control effect
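Pol beta (10 nM) was preincubated with compound for 15 min at room temperature. The reaction was then started with 50 nM substrate and read immediately and after a further 10 min at room temperature.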
PI5P4Ka inh = inhibitors of human PI5P4K alpha; P48426; PI5P4Kalpha enzyme, ADP-Glo luminescence, 60 min; stronger effect = lower value; max response, %; 330,000 compounds, 1.2% hits; AID 652105; active = max response of -50% or lower; inconclusive = between -30% and -50%; inactive = -30% or higher; note: value at the top dose of about 77 µM; % is set by controls: 0 for no effect and ±100 for the full control effect
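Quantitative HTS of the MLSMR library against PI5P4Kalpha with substrate. ATP added last at 5 microM final; room temperature, 60 minutes. Remaining ATP depleted, ADP converted and read as luminescence.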
FEN1 inhibitor = blocks human flap endonuclease 1; P39748; Recombinant FEN1 flap cleavage, fluorescence, 15 min; Potency, µM (series often up to 114 µM), inactives show at the highest dose activity change, negative = inhibition, usual class: inhibitors; 390,000 compounds, 0.35% hits; note: potency is the fitted concentration of half-maximal effect; % is set by controls: 0 for no effect and ±100 for the full control effect; nearly all actives have a fitted effect of over 65% in size
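With each library titrated from low to high concentration, compounds met 10 nM FEN1 for 15 min at room temperature before 50 nM substrate was added; readings at 0 and 15 min fed four-parameter Hill curve fits.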
Pol eta inh = blocks human DNA polymerase eta activity | Q9Y253 | recombinant Pol eta, fluorescent DNA replication assay | Potency, µM (top dose mostly 114 µM), inactives show at the top dose activity change, negative = inhibition, hits mostly inhibitors | 390,000 compounds, 1.2% hits | AID 588591; note: potency is the fitted concentration of half-maximal effect; % is set by controls: 0 for no effect and ±100 for the full control effect
Target sequence (Q9Y253 whole entry, looked up): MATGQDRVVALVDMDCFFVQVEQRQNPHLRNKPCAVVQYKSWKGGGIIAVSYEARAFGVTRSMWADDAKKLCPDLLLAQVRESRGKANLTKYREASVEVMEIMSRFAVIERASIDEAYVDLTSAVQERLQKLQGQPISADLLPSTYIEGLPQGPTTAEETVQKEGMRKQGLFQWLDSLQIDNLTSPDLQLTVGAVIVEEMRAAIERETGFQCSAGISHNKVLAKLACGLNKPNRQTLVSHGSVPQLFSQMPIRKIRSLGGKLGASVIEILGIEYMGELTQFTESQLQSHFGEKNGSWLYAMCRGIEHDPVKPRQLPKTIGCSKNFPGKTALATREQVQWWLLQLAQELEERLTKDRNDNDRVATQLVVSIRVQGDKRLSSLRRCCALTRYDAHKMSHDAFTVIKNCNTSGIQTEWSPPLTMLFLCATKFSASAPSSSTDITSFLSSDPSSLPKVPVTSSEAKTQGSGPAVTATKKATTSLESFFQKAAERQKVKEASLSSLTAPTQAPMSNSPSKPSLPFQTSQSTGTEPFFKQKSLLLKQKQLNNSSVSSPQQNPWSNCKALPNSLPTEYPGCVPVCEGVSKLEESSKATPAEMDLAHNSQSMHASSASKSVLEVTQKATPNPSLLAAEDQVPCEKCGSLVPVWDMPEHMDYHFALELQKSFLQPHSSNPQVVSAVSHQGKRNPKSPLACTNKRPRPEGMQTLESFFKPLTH
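Pol eta at 10 nM preincubated with compounds 15 min at room temperature; reaction started with fluorescent substrate (50 nM final) and read kinetically at 0 and 10 min.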
* hit, by the source's call; ? = inconclusive; nt = no result shown; [ ] = dose if it differs, or a comment. In the library only some 2.8% were active in any assay of this set; here they are far more common. Unless noted, calls come from the whole dose curve; as a rule, active = well fitted curve in the direction sought with a large enough effect; inconclusive = small, poorly fitted or top-dose-only effect, or another doubt; inactive = no such curve, though single readings can be large; an effect the other way counts as inactive or inconclusive.

SMILES	POLK inh	POLI inh	Pol beta inh	PI5P4Ka inh	FEN1 inhibitor	Pol eta inh
COc1ccc(NC(=O)C(c2cccc3ccccc23)n2c(=O)c(-c3ccco3)nc3ccccc32)cc1 (centres undefined)	nt	nt	nt	-30	nt	nt
CC1(C)CC(=O)C2=C(C1)OC(N)=C(C#N)C2c1cc2c(cc1[N+](=O)[O-])OCO2 (centres undefined)	-31%	?	-16%	-80*	-10%	?
COc1cc(/C=C2/C(=N)N3C(=NC2=O)SN=C3S(C)(=O)=O)ccc1OS(=O)(=O)c1ccccc1	nt	nt	-53%	nt	nt	nt
O=C(Nc1ccc(C(F)(F)F)cc1)C1CCC(CNS(=O)(=O)c2cccc3nsnc23)CC1 (centres undefined)	-25%	5%	-19%	nt	-4%	-13%
CCOc1ccc2ccccc2c1/C=N/NC(=O)c1cc(C)[nH]n1	-3%	24%	-4%	7	-17%	-14%
O=c1c(-c2ccco2)nc2ccccc2n1C(CCc1ccccc1)c1nc2ccccc2[nH]1 (centres undefined)	nt	nt	nt	-73*	nt	nt
CN(CC(=O)Nc1ccc(Cl)c(C(F)(F)F)c1)C(=O)C1CC(=O)N(C2CCCC2)C1 (centres undefined)	-10%	-28%	nt	16	-15%	-11%
CCc1ccccc1NC(=O)CN(Cc1ccccc1)S(=O)(=O)c1ccc(Br)cc1	-5%	-5%	21%	nt	-4%	1%
O=C1OC2(CCCCC2)CC2=C1C1O[C@](c3ccsc3)(Cc3c1ccc1ccccc31)O2	nt	nt	10µM*	nt	nt	nt
Cc1ccc2c(c1)/C(=C/c1ccccc1)C(=O)N2	-6%	-6%	11%	2	12%	-10%
COC(=O)CCCC1=CC2=CC(=O)C(C)(OC(=O)c3cccs3)C(=O)C2=CN1c1ccc(OC)cc1 (centres undefined)	-23%	61%	0%	-9	-9%	-10%
O=C(O)c1ccc(Cl)c2c1C1C=CCC1C(c1ccccn1)N2 (centres undefined)	nt	nt	8.9µM*	nt	nt	nt
COc1ccc(N2Cc3cccc(C(=O)NC(C)CCc4ccco4)c3C2=O)cc1 (centres undefined)	?	?	7.9µM*	-11	?	22µM*
COc1cccc(C(C)=C2SC(=S)NC2=O)c1	-17%	-13%	nt	-71*	15%	-7%
CCCCCOc1ccc(/C=c2\sc3nc(=O)c(-c4ccccc4)nn3c2=O)cc1OC	-19%	7%	-8%	3	-1%	-3%
COc1ccc(C2CC(=O)Oc3cc(C)c(Cl)c(C)c32)cc1 (centres undefined)	6%	-3%	nt	-6	4%	-9%
CCOc1ccc(C(=O)NCCc2sc3nc(-c4ccc(Cl)cc4)nn3c2C)cc1OCC	-10%[60.1 µM]	-5%	2%	nt	20%	-8%
CC1(C)CC(=O)C=C(Nc2ccc(O)c(C(=O)O)c2)C1	?	?	-12%	-94*	2%	12%
O=C(COc1ccccc1F)Nc1ccc(-c2nc3ccccc3s2)cc1	-13%	14%	45µM*	nt	6%	-21%
O=c1cc(O)c2c(=O)n(-c3ccccc3)c3ccccc3c2o1	-26%	6%	22µM*	-7	2%	?
Cc1cccc(N2C(=O)/C(=C\c3ccc(C(=O)O)cc3)c3ccccc3C2=O)c1	-19%	46%	-7%	-2	-1%	45µM*
CCCC(=O)OCCNc1cc(SCc2ccco2)c2nonc2c1[N+](=O)[O-]	35µM*	2.5µM*	11µM*	-61*	-26%	11µM*
Cc1ccc(-n2nc3c(=O)n(CC(=O)NCc4cccs4)nc(C)c3c2C)cc1	-1%	24%	50%	3	20%	-11%
CC1=C(C(=O)OCc2ccccc2)C(c2ccccc2OS(=O)(=O)c2ccc(C)cc2)NC(=O)N1CCCC(=O)O (centres undefined)	-5%	?	nt	-72*	-19%	10%
Cc1cc(NS(=O)(=O)c2ccc(Nc3nc(-c4sc(N)nc4C)cs3)cc2)no1	25µM*	3.2µM*	-9%	136	56µM*	10µM*
SMILES	POLK inh	POLI inh	Pol beta inh	PI5P4Ka inh	FEN1 inhibitor	Pol eta inh
CC(C)=CCC/C(C)=C/CC/C(C)=C/CSc1ccccc1C(=O)O	nt	25µM*	?	nt	nt	32µM*
Cc1ccc(Cn2c(C(C)Nc3nc(-c4ccc(F)cc4)cs3)nc3cc(C(=O)NCCCO)ccc32)cc1 (centres undefined)	1%	?	nt	14	5%	-22%
C=CCn1c(CSCc2ccc(Cl)cc2Cl)nnc1SCC(=O)Nc1ccc(C(=O)O)cc1	-3%	?	0%	-74*	-14%	-2%
O=C1c2c(O)cc(O)cc2O[C@H](c2ccc(O)c(O)c2)[C@@H]1O	nt	nt	3.5µM*	nt	nt	nt
C=CCOc1ccc(/C=C\c2nc(O)c([N+](=O)[O-])c(=O)[nH]2)cc1OCC	-7%	?	6%	-55*	7%	20µM*
COc1cc2sc3cc(NCc4ccc(C)o4)ccc3c(=O)c2cc1OC	79µM*	22µM*	nt	-9	32µM*	-22%
CCOc1ccc(NC(=O)CSc2nc(-c3ccc(OC)cc3)nc3c2Cc2c(CO)cnc(C)c2O3)cc1	-3%	?	40µM*	nt	15%	-2%
CCc1c(C)sc2c1CCN(Cc1ccccc1F)C2c1ccccc1 (centres undefined)	-8%[60.1 µM]	30%	-2%	nt	2%	-14%
NC(=S)N=Nc1c(O)cc(O)c2[nH]c(=O)ccc12	?	3.2µM*	nt	-72*	13µM*	1.8µM*
CC1(C)CC(=O)C=C(Nc2ccc(C(=O)O)cc2)C1	-4%	4%	13%	-6	-5%	7%
N=C1C(c2nc3ccccc3[nH]2)=C(O)CN1c1ccc(CC(=O)O)cc1	-12%	?	-17%	nt	-13%	79µM*
COc1ccccc1NC(=O)Cn1c(=O)n(-c2ccc(C)cc2)c(=O)c2c1cnn2C	5%	6%	-13%	nt	-6%	-8%
Cc1ccc(S(=O)(=O)N2CCCC2C(=O)OCc2ccccc2)cc1 (centres undefined)	-6%	8%	-1%	-4	-21%	-20%
O=C(CN1C(=O)CCc2cc(S(=O)(=O)N3CCOCC3)ccc21)Nc1cccc(Cl)c1	-3%[60.1 µM]	5%	1%	nt	-5%	-13%
COc1ccc(CC(=O)Nc2nc(OCC(F)(F)F)cnc2-c2ccc(Cl)cc2Cl)cc1	nt	nt	nt	0	nt	nt
CNC(=O)C1CCC(Cn2c(=O)c3sccc3n(Cc3cc(C)ccc3C)c2=O)CC1 (centres undefined)	15%	24%	2%	nt	20%	-12%
O=Cc1ccc(-c2nc3ccccc3s2)o1	-12%	29%	-22%	-4	-18%	-7%
COc1ccc(-c2csc(NC(=O)C3CCCCN3S(=O)(=O)c3ccccc3)n2)cc1 (centres undefined)	-8%	1%	12%	-6	-19%	-12%
